Screening results (PubChem)
Sampled rows, rich in hits. Any-hit rate of the full collection: about 11%.
3T3 cytotox – kills NIH 3T3 cells; NIH 3T3 viability, CellTiter-Glo ATP luminescence, 48-72 h; 4.3% of 94,000 active; Potency, µM (series often up to 96.7 µM), for the others: at the highest dose activity change, negative = cytotoxicity, usual class: inhibitors; AID 1345082; further: nearly all actives have a fitted effect of over 55% in size
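Luminescent ATP readout (CellTiter-Glo, 10 min RT) after 48 or 72 hr compound exposure of NIH 3T3 cells seeded at 400 cells/well in 1536-well format; quantitative HTS.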
HEK293 tox – HEK 293 cell cytotoxicity; HEK 293 viability, ATP luminescence (CellTiter-Glo), 48-72 h; Potency, µM (titrated, usually from 115 µM), inactives show at the highest dose activity change, negative = cytotoxicity, hits mostly inhibitors; 6.6% of 94,000 active; further: nearly all actives have a fitted effect of over 60% in size
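ATP-coupled CellTiter-Glo luminescence served as viability read-out, recorded 10 min after reagent addition at room temperature. HEK 293 cells, 250 cells/well, had been incubated with pintool-transferred compound for 48 or 72 hr at 37 degree Celsius.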
Luciferase inh – inhibitors of firefly (Photinus pyralis) luciferase | purified P. pyralis luciferase, luminescence, biochemical | 2.5% of 76,000 active | Potency, µM (top dose mostly 115 µM), most hits filed as inhibitors | P08659 | AID 1347043; further: nearly all actives have a fitted effect of over 65% in size
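Luminescence read by CCD imager after adding enzyme (10nM final) to wells holding compound, titrated in qHTS. Substrates 10uM each D-luciferin and ATP; buffer 50mM Tris acetate pH 7.5, 10mM Mg acetate, Tween-20, BSA.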
NPR1 antag – human Npr1 receptor antagonism | 1.6% of 76,000 active | P16066 | Potency, µM (series often up to 46.3 µM), without a hit: at the top dose activity change, negative = inhibition, most hits filed as inhibitors | HEK293 hNpr1 GloSensor cGMP, ANP-stimulated luminescence; calls by dose curve; further: nearly all actives have a fitted effect of over 60% in size
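Compound pre-incubated 30 min at room temperature on GloSensor-loaded HEK293 cells stably carrying hNpr1 and the pGS-40F cGMP biosensor. Stimulation uses hNppA at 0.1 nM final; luminescence is taken at baseline and 20 min post-agonist.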
An asterisk follows results filed as active; [ ] = another dose, or the depositor's remark. Unless noted, the call rests on the fitted dose curve; in most records, active means well fitted curve in the direction sought with a large enough effect; inconclusive means small, poorly fitted or top-dose-only effect, or another doubt; inactive means no such curve, though single readings can be large; an effect the other way counts as inactive or inconclusive. On the % scale 0 is the no-effect control and ±100 the full control effect; potency means the concentration at half of the fitted maximal effect.

What do the screens show for `O=C1COc2ccc(Nc3cccnc3)nc2CN1Cc1ccc(C(F)(F)F)cc1`?
3T3 cytotox: inconclusive; HEK293 tox: 89µM*; Luciferase inh: inactive; NPR1 antag: -24%[70.6 µM]

How did Cc1csc(NC(=O)c2nc3c(o2)CCN(Cc2c(C)noc2C)CC3)n1 do in these assays?
3T3 cytotox: 50µM*; HEK293 tox: -26%[172 µM]; Luciferase inh: 63µM*; NPR1 antag: -1%[70.6 µM]

How did COc1ccc(-c2cc3c(=O)n(CCNC(=O)c4ccc(C)c(F)c4)ccn3n2)cc1 do in these assays?
3T3 cytotox: -14%; HEK293 tox: 3%; Luciferase inh: inactive; NPR1 antag: -17%

Results for CN(Cc1ccco1)C(=O)c1ccc(-c2ccc(N3CCCCCC3)nc2)cc1 ?
3T3 cytotox: inconclusive; HEK293 tox: 40µM*; Luciferase inh: inconclusive; NPR1 antag: inconclusive

Results for O=C(N[C@@H]1CN(C(=O)CCc2c[nH]c3ccccc23)C[C@H]1CO)c1ccccc1 ?
3T3 cytotox: -8%; HEK293 tox: inactive

Results for FC(F)(F)c1ccc(CN2CCNc3cc(Nc4cccnc4)ncc3C2)cc1 ?
3T3 cytotox: inconclusive; HEK293 tox: 32µM*; Luciferase inh: inactive; NPR1 antag: inconclusive

Results for O=C(NCCN1CCOCC1)c1ccc(-c2ccc(N3CCSCC3)nc2)cc1 ?
3T3 cytotox: -7%; HEK293 tox: inconclusive; Luciferase inh: inconclusive; NPR1 antag: -14%

What do the screens show for `Cc1ccc2c(C)c(C(=O)N(C)CCOc3ccccc3)oc2c1C`?
3T3 cytotox: -17%; HEK293 tox: inconclusive; Luciferase inh: 40µM*; NPR1 antag: 1%

Results for COc1ccc(S(=O)(=O)NC[C@@H]2C=C(C)[C@H](CC(=O)N(C)Cc3cccnc3)C[C@H]2C(C)C)cc1 ?
3T3 cytotox: 10µM*; HEK293 tox: inconclusive; Luciferase inh: inactive; NPR1 antag: -12%

What do the screens show for `COc1ccc(CN2C(=O)[C@@H]3C[C@@H](CN3Cc3ccccc3)Oc3ccccc32)cc1`?
3T3 cytotox: inconclusive; HEK293 tox: 50µM*; Luciferase inh: inactive; NPR1 antag: -22%[70.6 µM]

Results for CC(C)c1csc(CN2CC[C@@H](c3ccc4c(c3)OCO4)[C@H](O)C2)n1 ?
3T3 cytotox: inconclusive; HEK293 tox: 22µM*; Luciferase inh: inactive; NPR1 antag: inconclusive

What do the screens show for `CN(C)c1ccc2ncc(Nc3ccccc3-c3ccccc3)n2n1`?
3T3 cytotox: 28µM*; HEK293 tox: 63µM*; Luciferase inh: inconclusive; NPR1 antag: -6%[70.6 µM]

What do the screens show for `CCc1ccccc1OCCN(C)Cc1ncc[nH]1`?
3T3 cytotox: -17%; HEK293 tox: -16%; Luciferase inh: inactive; NPR1 antag: 2%

What do the screens show for `C[C@H]1CCCN1C(=O)c1nnc(COc2ccc(C#N)cc2)n1-c1ccccc1`?
3T3 cytotox: 35µM*; HEK293 tox: -27%[172 µM]; Luciferase inh: inactive; NPR1 antag: -1%[70.6 µM]

What do the screens show for `COc1ccccc1-c1ccc(CN2CCCCC2C(=O)N2CCN(Cc3ccccc3)CC2)cc1` (stereo not drawn)?
3T3 cytotox: inconclusive; HEK293 tox: 32µM*

Results for COCCNC(=O)c1cc(-c2ccsc2)nc2c1cnn2C ?
3T3 cytotox: inconclusive; HEK293 tox: -9%[172 µM]

How did COc1ccc(C[C@H](NC(=O)C2=C[C@@H](NS(=O)(=O)c3cccs3)[C@@H](O)[C@H](O)C2)C(N)=O)cc1 do in these assays?
3T3 cytotox: 2%; HEK293 tox: 0%; Luciferase inh: inactive; NPR1 antag: 4%

Results for COc1ccc(C(=O)N2CCC3(CC2)OC(=O)N(Cc2ccc(O)cc2)C3(C)c2ccccc2)cn1 (stereo not drawn) ?
3T3 cytotox: inconclusive; HEK293 tox: inconclusive; Luciferase inh: inactive; NPR1 antag: -12%

How did O=C1OC[C@@H]2CCN(Cc3ccccn3)Cc3ccccc3N12 do in these assays?
3T3 cytotox: 0%[138 µM]; HEK293 tox: 2%[172 µM]; Luciferase inh: inactive; NPR1 antag: 6%[70.6 µM]

How did O[C@H]1[C@H](NCC2CCCCC2)[C@H]2CO[C@H](O2)[C@@H]1N1CCC(Cc2ccccc2)CC1 do in these assays?
3T3 cytotox: 32µM*; HEK293 tox: 40µM*; Luciferase inh: inactive; NPR1 antag: -3%[70.6 µM]

Results for CN(Cc1ccc(-n2cccn2)cc1)CC1CCN(CCc2ccc(F)cc2)CC1 ?
3T3 cytotox: inconclusive; HEK293 tox: inconclusive; Luciferase inh: inactive; NPR1 antag: -7%

What do the screens show for `COc1ccc(NC(=O)c2ccc3c(c2)NC(C)(COCC2CC2)CO3)cn1` (stereo not drawn)?
3T3 cytotox: inconclusive; HEK293 tox: inconclusive; Luciferase inh: inconclusive; NPR1 antag: -20%[70.6 µM]

Results for COc1ncccc1C(=O)N1CCc2onc(-c3cccc4ccccc34)c2C1 ?
3T3 cytotox: -24%; HEK293 tox: inconclusive; Luciferase inh: inactive; NPR1 antag: 5%

What do the screens show for `Cc1ccc2c(c1)N(CCCC(=O)N1CCC(C)(c3noc(-c4ccccc4)n3)CC1)C(=O)CO2`?
3T3 cytotox: inconclusive; HEK293 tox: 32µM*

What do the screens show for `CCn1c2c(c(=O)n1Cc1ccccc1)CCN(C(=O)COc1ccccc1)C2`?
3T3 cytotox: 50µM*; HEK293 tox: 5%[172 µM]; Luciferase inh: inactive; NPR1 antag: 2%[70.6 µM]

Results for CC(=O)N[C@H]1C[C@@H](Cc2cc(CN(C)c3ccccc3)on2)C1(C)C ?
3T3 cytotox: -22%[174 µM]; HEK293 tox: 79µM*; Luciferase inh: inactive; NPR1 antag: -14%[70.6 µM]

What do the screens show for `COc1ccccc1-c1ccc2c(C(=O)N3CCC(Cc4ccccc4)CC3)nn(C)c2n1`?
3T3 cytotox: inconclusive; HEK293 tox: 79µM*

Results for Cc1cc(C(=O)N2C[C@H](C(N)=O)[C@H]3c4ccccc4N(CC4CC4)C(=O)[C@]32C)c(C)o1 ?
3T3 cytotox: -28%[46.1 µM]; HEK293 tox: inconclusive

What do the screens show for `C#CCNC(=O)C1CCCN1Cc1ccc(-c2cc(C)cc(C)c2)cc1` (stereo not drawn)?
3T3 cytotox: inconclusive; HEK293 tox: 45µM*

How did O=C([C@@H]1C[C@H](c2ccc(F)cc2)N(Cc2ccccc2Cl)C1)N1CCOCC1 do in these assays?
3T3 cytotox: 89µM*; HEK293 tox: inconclusive; Luciferase inh: inactive; NPR1 antag: -5%[70.6 µM]

What do the screens show for `NCc1ccc(-c2cccc(C(F)(F)F)c2)cc1`?
3T3 cytotox: 32µM*; HEK293 tox: 32µM*

What do the screens show for `COc1ccc(CC(=O)NC2CCCc3c2[nH]c2ccc(F)cc32)cc1OC` (stereo not drawn)?
3T3 cytotox: inconclusive; HEK293 tox: inconclusive; Luciferase inh: inactive; NPR1 antag: inconclusive

Results for CN(c1ccccc1)c1ccc2nnc(-c3cc(C(=O)Nc4ccccn4)ccn3)n2n1 ?
3T3 cytotox: inconclusive; HEK293 tox: 56µM*; Luciferase inh: inactive; NPR1 antag: 3%[70.6 µM]

How did Cc1cccc(O[C@H]2COCCN(c3nc4ccccc4s3)C2)n1 do in these assays?
3T3 cytotox: inconclusive; HEK293 tox: 100µM*; Luciferase inh: 50µM*; NPR1 antag: -16%[70.6 µM]
